# The campaign covered roughly 220,000 compounds. About 5,700 (2.6%) were called active. Another 18% or so got no clear call; they are omitted. The entries come from a sample that favours actives as a whole. Unmarked numbers belong to inactive results. The call rests on the fitted dose curve; in most records, active means well fitted inhibition curve with a large enough effect; inconclusive means small, poorly fitted or top-dose-only effect; inactive means no such curve, though single readings can be large or run the other way.
# Target: Lysine-specific demethylase 5B (Homo sapiens) (UniProt Q9UGL1)
# Assay: Primary screen for KDM5B Histone Demethylases FDH-coupled qHTS; further: nearly all actives have a fitted effect of over 70% in size; on activity change, negative = inhibition: 0% is about no effect
# Details: FDH-coupled NADH fluorescence (FDH is formaldehyde dehydrogenase); series mostly up to 57.7 µM; activity change, negative = inhibition: at the top concentration
# Procedure, shortened: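 Inhibition is measured as reduced NADH fluorescence generation from FDH coupling to formaldehyde release. Truncated KDM5BΔAP at 200 nM final acts on H3K4me3 peptide (12.5 µM in substrate mix) in pH 7.5 HEPES buffer with Tween-20, 30 min, room temperature.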
# Potency means the concentration at half of the fitted maximal effect.
# Sequence of Lysine-specific demethylase 5B (Homo sapiens) (Q9UGL1 whole entry, looked up): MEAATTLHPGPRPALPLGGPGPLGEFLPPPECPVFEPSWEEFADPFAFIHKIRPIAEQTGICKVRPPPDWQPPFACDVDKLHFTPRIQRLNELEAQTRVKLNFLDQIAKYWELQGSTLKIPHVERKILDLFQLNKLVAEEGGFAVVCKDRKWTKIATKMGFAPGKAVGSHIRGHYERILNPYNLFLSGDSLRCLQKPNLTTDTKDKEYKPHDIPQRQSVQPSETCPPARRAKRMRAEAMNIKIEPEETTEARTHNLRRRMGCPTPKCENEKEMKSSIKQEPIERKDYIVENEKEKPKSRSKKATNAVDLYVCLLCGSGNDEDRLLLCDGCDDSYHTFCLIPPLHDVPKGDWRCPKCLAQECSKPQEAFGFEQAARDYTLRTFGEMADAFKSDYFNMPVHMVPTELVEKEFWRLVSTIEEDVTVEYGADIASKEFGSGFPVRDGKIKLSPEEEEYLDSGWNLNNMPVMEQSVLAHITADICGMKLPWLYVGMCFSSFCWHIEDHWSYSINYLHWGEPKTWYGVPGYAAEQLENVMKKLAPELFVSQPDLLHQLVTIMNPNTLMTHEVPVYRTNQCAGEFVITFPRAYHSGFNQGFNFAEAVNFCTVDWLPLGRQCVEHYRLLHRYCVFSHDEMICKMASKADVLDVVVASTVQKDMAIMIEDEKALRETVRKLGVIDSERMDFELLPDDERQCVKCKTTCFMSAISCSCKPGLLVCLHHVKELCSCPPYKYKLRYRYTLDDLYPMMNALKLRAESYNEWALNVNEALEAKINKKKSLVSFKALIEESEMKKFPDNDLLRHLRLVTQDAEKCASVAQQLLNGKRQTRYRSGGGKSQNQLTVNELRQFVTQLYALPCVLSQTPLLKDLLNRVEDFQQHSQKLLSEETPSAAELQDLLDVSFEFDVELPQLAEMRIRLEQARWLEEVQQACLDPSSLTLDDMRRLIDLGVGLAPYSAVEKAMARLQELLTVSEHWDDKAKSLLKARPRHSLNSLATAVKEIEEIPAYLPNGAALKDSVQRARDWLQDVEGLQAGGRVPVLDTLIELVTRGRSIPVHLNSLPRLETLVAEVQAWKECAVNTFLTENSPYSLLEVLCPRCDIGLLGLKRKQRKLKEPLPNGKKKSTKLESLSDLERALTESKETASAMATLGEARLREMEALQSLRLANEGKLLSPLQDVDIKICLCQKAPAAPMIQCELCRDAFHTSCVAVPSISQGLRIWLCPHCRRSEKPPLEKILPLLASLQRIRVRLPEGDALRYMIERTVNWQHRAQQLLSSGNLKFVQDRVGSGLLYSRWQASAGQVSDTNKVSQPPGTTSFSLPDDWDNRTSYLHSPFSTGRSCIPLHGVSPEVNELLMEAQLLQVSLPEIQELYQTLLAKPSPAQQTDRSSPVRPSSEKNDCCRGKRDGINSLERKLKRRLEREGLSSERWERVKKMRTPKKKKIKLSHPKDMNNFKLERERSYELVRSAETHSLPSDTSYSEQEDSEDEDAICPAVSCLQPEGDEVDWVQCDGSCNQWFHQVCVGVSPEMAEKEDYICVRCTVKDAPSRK
Compound,"activity change, negative = inhibition",Potency
COc1ccc(-c2[nH]nc3ncc(-c4cn[nH]c4)nc23)cc1F,-28.7% [at 86.2 µM],
Clc1ccccc1C1(c2ccnc(NCCn3cccn3)n2)CCNCC1,,28.2 µM (active)
Cc1cc(N)n(CC(=O)N[C@@H]2COCC[C@@H]2OCc2c(C)noc2C)n1,-15.9%,
N#CCCN1CCN(C(=O)c2cn3ccnc(-c4ccccc4)c3n2)CC1,-13.1%,
NC(=O)CN1CCC(NC(=O)c2ccc(Oc3ccc(F)cc3)cc2)CC1,2.21%,
Cc1cc(C)cc(-c2nnc(SCC(=O)N3CCCC(C)C3)o2)c1 (configuration not stated),17%,
O=C(Nc1ccccc1F)c1ccc2c(c1)n(Cc1ccccc1)c(=O)c1ccnn12,,31.6 µM (active)
CCOC(=O)C(NC(=O)/C=C/c1c(Cl)cccc1Cl)C(=O)OCC,25.9%,
O=C(c1cccnc1)N1CCC(Cc2nc(C3CCOCC3)no2)CC1,-22.2%,
CCOC(=O)C(=O)Nc1ccc(C(=O)OC)cc1,23.4%,
CC(C)(C)C(=O)NCCCC(=O)NCCc1cccs1,27.1%,
CC(C)c1nc(CNC(=O)c2ccc(N(C)C)nc2)no1,-12.7%,
CC(C)c1ccc(C(=O)OC2CCOC2=O)cc1 (configuration not stated),17.3%,
COc1ccc(OC2CCN(C(C)=O)CC2)c(C(=O)N(C)Cc2ccc3nccnc3c2)c1,-11.7%,
CNc1ccc(OC2CCN(C(=O)NCCc3ccccc3)CC2)nc1,,28.2 µM (active)
Cc1nc(-c2cn(C3CCCN(C(=O)c4cccs4)C3)nn2)no1 (configuration not stated),13%,
CC(C)C(=O)NC(Nc1ccccc1Cl)(C(F)(F)F)C(F)(F)F,-7.69%,
Cc1ccc(C(=O)NCC(c2cccs2)N(C)C)cc1S(=O)(=O)N1CCOCC1 (configuration not stated),-3.06%,
CC(C)n1cnnc1CC1CCN(C(=O)CCCc2ccccc2)C1 (configuration not stated),-17.5%,
COc1cccc(-c2nc(N3CCOCC3)cc3c2CN(CC2CC2)C3=O)c1,,39.8 µM (active)
O=C(c1ccc(F)cc1)N1CCN(c2cc(-c3ccc(F)cc3)[nH]n2)CC1,-11.3%,
COCCC(=O)NCC1Cn2cccc2C(=O)N1Cc1ccccc1 (configuration not stated),-21.7%,

Compound,"activity change, negative = inhibition",Potency
CCc1nonc1NC(=O)COc1ccc(C)c(C)c1,7.03%,
COc1cccc2c1CCN=C2C[C@H]1CN(C(=O)C(C)(C)C)CC[C@H]1CC(=O)O,,35.5 µM (active)
COc1ccc(OC)c(S(=O)(=O)N2CCCC(C(=O)NCCc3ccccc3)C2)c1 (configuration not stated),26.3%,
CCN(CC)Cc1cnc2c(C(=O)NCc3ccsc3)cnn2c1,-24.5%,
COc1ccc(Nc2cc3c(nc2-c2ccccc2)nc(C(=O)NCCN(C)C)n3C)cn1,,31.6 µM (active)
COc1ccc(-c2nc(C(C)C)nc3c2CN(C(=O)c2ccccc2F)CC3)cc1,-13.2%,
O=C1CCN(C(=O)c2ccc3ccccc3n2)CCCCCCN1,-0.0005%,
Cc1ccsc1C(=O)N1CCCC2(C1)Nc1cccnc1NC2=NC1CCCC1 (configuration not stated),,25.1 µM (active)
COc1ccc(CNC(=O)COC(=O)C(CCSC)N2C(=O)c3ccccc3C2=O)cc1 (configuration not stated),-3.03%,
CN(CC(=O)NCc1ccc(F)cc1)C(=O)c1ccc2c(c1)nnn2C,-1.64%,
O=C(c1cc(-c2ccc(O)cc2)on1)N1CCOCC1,-11%,
COCCn1ccc2cc(C(=O)Nc3ccc4c(c3)C(=O)N3CCC[C@H]3C(=O)N4)ccc21,9.94%,
COc1cccc(OCCN(C)Cc2cn(-c3ccccc3)nn2)c1,5.71%,
COc1ccc(S(=O)(=O)N2CCCC(C(=O)NCCCn3ccnc3)C2)cc1OC (configuration not stated),15.5%,
CCOc1cccc(CN2CCC3(CC2)CN(C)CC3COC)c1 (configuration not stated),,14.1 µM (active)
Cc1cccc(OC(C)C(=O)Nc2cc(-c3ccc(F)c(F)c3)no2)c1C (configuration not stated),-3.36%,
Cc1ccc2nc(COc3ccc(NC(=O)COc4ccccc4F)cc3)cc(=O)n2c1,-1.56%,
Cc1cc(N2CCC(NC(=O)c3ccc(N(C)C)cc3)C2=O)ccc1F (configuration not stated),14%,
Cc1ccnc(N2CC[C@@H]3[C@@H](CCC(=O)N3CCc3ccccn3)C2)n1,,22.4 µM (active)
COc1nc2nc(CC3CC3)n(C)c2cc1-c1ccc(CO)cc1,,35.5 µM (active)
Cc1ccc(C)c(-c2cc3c(=O)n(CCNC(=O)c4ccncc4)ccn3n2)c1,-19%,
O=C(OCc1ccc(F)cc1)c1cnc2ccccc2n1,-22.5%,

Compound,"activity change, negative = inhibition",Potency
COc1ccc2c(=O)c(Oc3cccc(C)c3)c(C(F)(F)F)oc2c1,-8.82%,
CCOC(=O)N1CCC(NC(=O)CS(=O)Cc2nc(-c3ccccc3F)oc2C)CC1 (configuration not stated),4.01%,
CC(NC(=O)c1ccc2c(c1)CCCC2)c1ccccc1 (configuration not stated),18.5%,
O=C(COc1ccc2c(=O)c(-c3ccccc3)coc2c1)N1CCN(c2ccccn2)CC1,-1.74%,
COc1ccc(-c2noc([C@@H]3CCCN3C(=O)CCCc3ccccc3)n2)cc1OC,-13.2%,
O=C(c1cc2ccccc2oc1=O)N1CCC(Cc2ccccc2)CC1,7.13%,
COc1cccc(C(=O)Oc2ccc(C3(c4ccc(OC(=O)c5cccc(OC)c5)cc4)OC(=O)c4ccccc43)cc2)c1,15.9%,
N#Cc1ccc(O[C@@H]2COCC[C@H]2NC(=O)CCCn2cccn2)cc1,-3.46%,
Cc1[nH]c2ccccc2c1C(=O)C(=O)NC1CCS(=O)(=O)C1 (configuration not stated),-13%,
COCC(=O)N1CCN(C2CCN(CCc3ccccc3)C2=O)CC1 (configuration not stated),-20.4%,
Cc1cnc(C)c(N2CCN(C(=O)C3CCC(=O)N(CCc4cccc(F)c4)C3)CC2)n1 (configuration not stated),0.442%,
CNc1nc(C(=O)NCc2ccc3[nH]c(-c4ccc(F)cc4)c(C)c3c2)cs1,,5.62 µM (active)
COc1ccc(OC)c(NC(=O)c2cc3n(n2)CC(c2ccc(Cl)cc2)OC3)c1 (configuration not stated),,25.1 µM (active)
Cc1cc(C)c(OCC(=O)Nc2ccc(NC(=O)c3ccco3)cc2)c(Br)c1,-5.67%,
O=C(Nc1ccccc1)c1nc2c(o1)CCN(Cc1cccc(Cl)c1)CC2,,28.2 µM (active)
C=C(Br)CN1CCCC1,-17.3%,
CC(O)CNC(=O)c1ccc(-c2ncc3cnc(C4=CCOCC4)cn23)cc1 (configuration not stated),,35.5 µM (active)
COCCc1noc(-c2ccc(NC(C)c3ncccc3C)nc2)n1 (configuration not stated),,28.2 µM (active)
COc1ccc(OC)c(CC(C(=O)Nc2ccc(F)cc2)c2nn[nH]n2)c1 (configuration not stated),-1.51%,
COc1ccc(S(=O)(=O)NCCOc2ccccc2)cc1F,-1.73%,
CN(Cc1ccc(F)cc1)C(=O)Cn1nc(C(=O)O)c2ccccc2c1=O,3.35%,
COc1cc(F)ccc1C(C)=O,15.6%,

Compound,"activity change, negative = inhibition",Potency
CCOc1ccc(NC(=O)CN(C)C(=O)Cn2c(=O)cnc3ccccc32)cc1OCC,29.3%,
CC(C)C(=O)N1CC(=O)Nc2ccc(F)cc2C1c1ccc(F)cc1 (configuration not stated),18.1%,
O=C(CCn1cccn1)N[C@@H]1CN(Cc2ccccc2)C[C@H]1CO,14.5%,
O=C(NCc1ccccc1)N1CCN2C(=O)NC[C@H]2C1,-12.8% [at 115 µM],
Cc1ccc(Cc2nn3c(SCC(=O)Nc4ccccc4C(F)(F)F)nnc3[nH]c2=O)cc1,0.896%,
COc1ccc(S(=O)(=O)N2CCC(C)CC2)c2cccnc12,12.9%,
COc1ccc(Nc2cc(C(=O)N3CCOCC3)c3ccccc3n2)cc1,-11.2%,
Cc1cccc(NN)c1C,13.4%,
O=C(NCC1Cn2cccc2C(=O)N1Cc1ccccc1)c1ccc(F)cc1 (configuration not stated),0.623%,
O=C(c1ccoc1)N1CCC(Oc2ncccc2C(=O)N2CCOCC2)C1 (configuration not stated),-12.4%,
O=C(NC1CCN(c2nc3ncccc3o2)CC1)c1ccc(Cl)nc1,,25.1 µM (active)
Cc1ccc(S(=O)(=O)NCCC(=O)Nc2cccc(S(N)(=O)=O)c2)cc1C,31.2%,
CC(Sc1ccc2c(c1)OCCCO2)C(=O)O (configuration not stated),-13.6%,
CC(CC#N)NC(=O)c1cc2ccccc2cc1NC(=O)OC(C)(C)C (configuration not stated),40.3%,
COc1ccc2[nH]c(C(=O)N3C[C@@H](Oc4ccccc4)C[C@H]3C(=O)N3CCCC3)cc2c1,-929%,
CCCOCCCNC(=O)c1c(C)noc1-c1cc(OC)c(OC)c(OC)c1,,28.2 µM (active)
CNC(=O)CCN(C)c1nccc(-c2ccc(C)nc2C)n1,,25.1 µM (active)
c1coc(-c2ccnc3nc(C4CC4)nn23)c1,,28.2 µM (active)
Cc1cc(C)c(NC(=O)CN(C)Cc2coc(-c3ccccc3)n2)c(C)c1,1.75%,
Cc1nc2cc(NC(=O)c3cccc(S(=O)(=O)Nc4ccc(SC(F)F)cc4)c3)ccc2o1,-21.1%,
O=C(CCNc1c(-c2ccccc2)nc2cnccn12)N1CCC(N2CCCCC2)CC1,,28.2 µM (active)
Cc1ccc(S(=O)(=O)N2CCN(C)CC2)cc1C(=O)NC1CCCCC1,23.1%,

Compound,"activity change, negative = inhibition",Potency
CC(=O)Nc1ccc(S(=O)(=O)Nc2c(NC3CCCC3)c3ccccc3oc2=O)cc1,13.6%,
O=C(c1cnccn1)N1CC2CC(C1)[C@H]1CCCC(=O)N1C2 (some centres not stated),23.3%,
COc1cccc(C(=O)Nc2ccc3c(c2)CN(Cc2ccc(OC)cc2OC)C(=O)CO3)c1,0.861%,
COc1ccc(C23NCCN2C(=O)c2ccccc23)cc1 (configuration not stated),34.4%,
COc1cc(F)ccc1-c1ccc(COc2ccc3c(cnn3CCC(=O)O)c2)cc1,-20.4% [at 86.2 µM],
COCCOc1ccnc(-c2noc([C@@H]3CCCN3Cc3ccc(Cl)cc3)n2)c1,-11.4% [at 86.2 µM],
Cc1ccc2c(COC(=O)COc3ccc(C)c(C)c3)cc(=O)oc2c1,9.56%,
Cc1ccccc1CN1C(=O)c2ccccc2Sc2ccc(C(=O)NCCCN3CCOCC3)cc21,-1.46%,
CCn1cc(-c2ccc(C)cc2)cc1C(=O)NCc1cccnc1,1.22%,
CCCN1C(=O)Cc2cc(C(=O)NC3CC3)ccc21,9.76%,
COc1ccccc1-c1nc(C(=O)NCc2cccs2)n2ccncc12,,28.2 µM (active)
Cc1nn(C)c2nc(OC(C)C(=O)Nc3ccccc3F)cc(-c3ccccc3)c12 (configuration not stated),-20.6%,
CC(=O)N1CCN(C(=O)C[C@@H]2c3nc(NC(=O)c4cccs4)sc3C[C@@H]3[C@](C)(CO)[C@H](O)CC[C@]32C)CC1,-22.1%,
Cn1c(=O)[nH]c(=O)c2c1nc(N1CCN(Cc3ccccc3Cl)CC1)n2Cc1ccc(F)cc1,5.2%,
Cc1ccc(C2(O)CCN(c3nccc(CCC(F)(F)F)n3)CC2)nc1,,22.4 µM (active)
Cc1c(C(=O)NCCN(C)C)oc2ccc(S(=O)(=O)N3CCCC3)cc12,14%,
CCOC(=O)c1oc2cc(OC(C)=O)ccc2c(=O)c1-c1ccc(OC)cc1,-2.04%,
O=C(Nc1ccc(C(=O)N2CCOCC2)cc1)Nc1cccc(C(F)(F)F)c1,31.3%,
COc1cccc(S(=O)(=O)NCc2ccc(C(=O)NCc3ccccn3)cc2)c1,-7.31%,

# From PubChem BioAssay AID1347165 (National Center for Advancing Translational Sciences (NCATS), 2019)
